# Measured values from PubChem BioAssay (Tox21).
# Inconclusive results are not listed. Activity calls are given as the source filed them. The call rests on the fitted dose curve; in most records, active means well fitted curve in the direction sought with a large enough effect in the repeat runs; inconclusive means weak or mixed curves; inactive means no such curve, though single readings can be large; an effect the other way counts as inactive or inconclusive.
# Assay: A CellTox Green Cytotoxicity Assay to monitor cytotoxicity in HepG2 cells - 40 hour (AID 1224879); further: nearly all actives have a fitted effect of over 40% in size
# Conditions: CellTox Green fluorescence; series mostly up to 76.8 µM; cytotoxicity increase: at the top concentration
# Outline: (§1)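 Real-time cytotoxicity: fluorescence of a cell-impermeant cyanine dye binding DNA of dead HepG2 cells, measured repeatedly (0–40 h) during compound exposure at 37 C. Cells seeded 600/well with reagent, dosed after 5 h.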
# On the % scale 0 is the no-effect control and ±100 the full control effect.
row,SMILES,cytotoxicity increase
1,CC(C)(CO)[C@@H](O)C(=O)NCCCO,-6.23% [at 35.3 µM] (inactive)
2,COc1cccc2sc(N)nc12,-2.19% (inactive)
3,OC[C@@H](O)[C@H](O)[C@@H](O)[C@@H](O)CO,22.7% (inactive)
4,CCCCCCCCCCCCCCCCCCN(C)C,-3.54% [at 35.3 µM] (inactive)
5,NS(=O)(=O)c1ccccc1OC(F)(F)F,-13.3% (inactive)
6,Nc1cc(Cl)cc(S(=O)(=O)O)c1O,-1.93% (inactive)
7,C=CC(C)(O)CC/C=C(\C)CC (configuration not stated),-6.19% (inactive)
8,CCOC(=O)CC(CC(=O)OCC)(OC(C)=O)C(=O)OCC,1.21% (inactive)

# Assay: qHTS RealTime-Glo MT Cell Viability Assay in HEK293 cells - 0 hour (AID 1224880); further: top concentration of the series differs between compounds; nearly all actives have a fitted effect of over 45% in size
# Conditions: RealTime-Glo luminescence; series mostly up to 76.8 µM; activity change, negative = cytotoxicity: at the top concentration
# Outline: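 Luminescence, which tracks viable cell number through reduction of the prosubstrate to a NanoLuc substrate, was read over continuous 37 C culture. Cells (600/well) were premixed with reagent and rested 5 h before 23 nL of compound in DMSO was pinned.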
row,SMILES,"activity change, negative = cytotoxicity"
1,CCCCCCCC[Si](OCC)(OCC)OCC,9.13% (inactive)
2,CCC(C)(CCC(C)C)C(=O)[O-].CCC(C)(CCC(C)C)C(=O)[O-].[Zn+2] (configuration not stated),5.3% (inactive)
3,O=C(COCCOCCOCC(=O)Nc1c(I)cc(I)c(C(=O)O)c1I)Nc1c(I)cc(I)c(C(=O)O)c1I,7.01% [at 35.3 µM] (inactive)
4,CN=C(NC#N)NCCSCc1csc(N=C(N)N)n1,3.62% [at 35.3 µM] (inactive)
5,CCC(C)N (configuration not stated),-3.71% (inactive)
6,CCOc1ccc(NC(=O)OC(C)C)cc1OCC,-13.3% (inactive)
7,CCCC(C)CC (configuration not stated),9.05% (inactive)
8,Cc1ncc([N+](=O)[O-])n1CC(O)CCl (configuration not stated),-1.88% [at 35.3 µM] (inactive)
9,Cc1nc2ccccc2c(=O)o1,0.672% (inactive)
10,O=C1c2ccccc2-c2ccccc21,-8.56% (inactive)
11,C/C=C(\C)C(=O)OCC/C=C\CC,1.92% (inactive)
12,CN(C1CCCCC1)S(=O)(=O)c1ccccc1N,-9.27% (inactive)
13,Cc1ccc2c(c1)c1c3n2CCNC3CCC1 (configuration not stated),17.7% [at 35.3 µM] (inactive)
14,Cc1ccc(S(=O)(=O)NC(=O)NC2CCCCCCC2)cc1,-3.35% [at 35.3 µM] (inactive)
15,NCCc1ccn[nH]1,22.2% [at 35.3 µM] (inactive)
16,CCCCC(CC)CNC(=O)CC(C)OC(=O)CCC(=O)O (configuration not stated),-0.124% [at 35.3 µM] (inactive)
17,O=S1(=O)CCCC1,-2.1% (inactive)

row,SMILES,"activity change, negative = cytotoxicity"
1,CCCOC(=O)CCCCC(=O)OCCC,-4.12% (inactive)
2,CC(CC(=O)O)CC(C)(C)C (configuration not stated),-6.08% (inactive)
3,CC(C)(C)NCCO,4.4% (inactive)
4,c1ccc(CNc2ncnc3nc[nH]c23)cc1,-9.33% (inactive)
5,O=C(O)C(=O)Nc1cccc(-c2nn[nH]n2)c1,0.0849% [at 35.3 µM] (inactive)
6,CC(=O)OC(C)c1ccccc1 (configuration not stated),8.15% (inactive)
7,CCOC(=O)C(=O)c1csc(NC=O)n1,5.27% [at 35.3 µM] (inactive)
8,O=P(O)(O)OCC(O)CO (configuration not stated),5.93% [at 35.3 µM] (inactive)
9,CCCCCCCCCCCCCCCC(=O)NCCO,-0.749% [at 35.3 µM] (inactive)
10,CC(C)(CO)[C@@H](O)C(=O)NCCCO,7.08% [at 35.3 µM] (inactive)
11,COc1cccc2sc(N)nc12,-14.9% (inactive)
12,OC[C@@H](O)[C@H](O)[C@@H](O)[C@@H](O)CO,-0.3% (inactive)
13,CCCCCCCCCCCCCCCCCCN(C)C,-1.32% [at 35.3 µM] (inactive)
14,Nc1cc(Cl)cc(S(=O)(=O)O)c1O,-0.729% (inactive)
15,O=C(CN1CCN(Cc2ccc3c(c2)OCO3)CC1)N1c2ccccc2Sc2ccccc21,9.21% [at 35.3 µM] (inactive)
16,C=CC(C)(O)CC/C=C(\C)CC (configuration not stated),3.78% (inactive)
17,CCOC(=O)CC(CC(=O)OCC)(OC(C)=O)C(=O)OCC,0.448% (inactive)

# Assay: A CellTox Green Cytotoxicity Assay to monitor cytotoxicity in HEK293 cells - 32 hour (AID 1224881); further: nearly all actives have a fitted effect of over 40% in size
# Conditions: CellTox Green fluorescence; series mostly up to 76.8 µM; cytotoxicity increase: at the top concentration
# Outline: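 Fluorescence from a DNA-binding dye excluded by viable cells was measured repeatedly in the same HEK293 wells (600 cells/well) during continuous compound exposure at 37 C. Each assay gives one read point: 0, 8, 16, 24, 32 or 40 h.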
row,SMILES,cytotoxicity increase
1,CCCCCCCC[Si](OCC)(OCC)OCC,-2.07% (inactive)
2,CCC(C)(CCC(C)C)C(=O)[O-].CCC(C)(CCC(C)C)C(=O)[O-].[Zn+2] (configuration not stated),5.33% (inactive)
3,CN=C(NC#N)NCCSCc1csc(N=C(N)N)n1,-17.4% [at 35.3 µM] (inactive)
4,CCC(C)N (configuration not stated),-7.43% (inactive)
5,CCOc1ccc(NC(=O)OC(C)C)cc1OCC,21.9% (inactive)
6,CCCC(C)CC (configuration not stated),-4.89% (inactive)
7,Cc1ncc([N+](=O)[O-])n1CC(O)CCl (configuration not stated),1.7% [at 35.3 µM] (inactive)
8,O=C1c2ccccc2-c2ccccc21,-2.37% (inactive)
9,C/C=C(\C)C(=O)OCC/C=C\CC,0.504% (inactive)
10,CN(C1CCCCC1)S(=O)(=O)c1ccccc1N,16.9% (inactive)
11,Cc1ccc2c(c1)c1c3n2CCNC3CCC1 (configuration not stated),-3.16% [at 35.3 µM] (inactive)
12,Cc1ccc(S(=O)(=O)NC(=O)NC2CCCCCCC2)cc1,4.36% [at 35.3 µM] (inactive)
13,NCCc1ccn[nH]1,-2.37% [at 35.3 µM] (inactive)
14,CCCCC(CC)CNC(=O)CC(C)OC(=O)CCC(=O)O (configuration not stated),-7.27% [at 35.3 µM] (inactive)
15,COCC(=O)Nc1c(I)c(C(=O)NCC(O)CO)c(I)c(C(=O)N(C)CC(O)CO)c1I (configuration not stated),-25.4% [at 35.3 µM] (inactive)
16,CC(=O)OCCCc1ccccc1,1.99% (inactive)
17,O=S1(=O)CCCC1,-3.14% (inactive)

row,SMILES,cytotoxicity increase
1,CCCOC(=O)CCCCC(=O)OCCC,-6.55% (inactive)
2,CC(CC(=O)O)CC(C)(C)C (configuration not stated),-7.17% (inactive)
3,CC(C)(C)NCCO,3.27% (inactive)
4,c1ccc(CNc2ncnc3nc[nH]c23)cc1,-18.4% (inactive)
5,O=C(O)C(=O)Nc1cccc(-c2nn[nH]n2)c1,2.18% [at 35.3 µM] (inactive)
6,CC(=O)OC(C)c1ccccc1 (configuration not stated),0.239% (inactive)
7,CCOC(=O)C(=O)c1csc(NC=O)n1,-4.29% [at 35.3 µM] (inactive)
8,O=P(O)(O)OCC(O)CO (configuration not stated),2.12% [at 35.3 µM] (inactive)
9,CCCCCCCCCCCCCCCC(=O)NCCO,9.71% [at 35.3 µM] (inactive)
10,CC(C)(CO)[C@@H](O)C(=O)NCCCO,-5.27% [at 35.3 µM] (inactive)
11,COc1cccc2sc(N)nc12,-0.637% (inactive)
12,OC[C@@H](O)[C@H](O)[C@@H](O)[C@@H](O)CO,-14.2% (inactive)
13,NS(=O)(=O)c1ccccc1OC(F)(F)F,17.6% (inactive)
14,Nc1cc(Cl)cc(S(=O)(=O)O)c1O,24.4% (inactive)
15,O=C(CN1CCN(Cc2ccc3c(c2)OCO3)CC1)N1c2ccccc2Sc2ccccc21,-4.16% [at 35.3 µM] (inactive)
16,C=CC(C)(O)CC/C=C(\C)CC (configuration not stated),-6.8% (inactive)
17,CCOC(=O)CC(CC(=O)OCC)(OC(C)=O)C(=O)OCC,0.541% (inactive)

# Assay: A CellTox Green Cytotoxicity Assay to monitor cytotoxicity in HepG2 cells - 0 hour (AID 1224882); further: nearly all actives have a fitted effect of over 35% in size; further: potency means the concentration at half of the fitted maximal effect
# Conditions: CellTox Green fluorescence; series mostly up to 76.8 µM; cytotoxicity: at the top concentration
# Outline: as §1
SMILES,cytotoxicity,Potency
CCCCCCCC[Si](OCC)(OCC)OCC,0.67% (inactive),
CCC(C)(CCC(C)C)C(=O)[O-].CCC(C)(CCC(C)C)C(=O)[O-].[Zn+2] (configuration not stated),0.23% (inactive),
O=C(COCCOCCOCC(=O)Nc1c(I)cc(I)c(C(=O)O)c1I)Nc1c(I)cc(I)c(C(=O)O)c1I,-0.0253% [at 35.3 µM] (inactive),
CN=C(NC#N)NCCSCc1csc(N=C(N)N)n1,-9.19% [at 35.3 µM] (inactive),
CCC(C)N (configuration not stated),-7.43% (inactive),
CCOc1ccc(NC(=O)OC(C)C)cc1OCC,5.88% (inactive),
CCCC(C)CC (configuration not stated),0.268% (inactive),
Cc1ncc([N+](=O)[O-])n1CC(O)CCl (configuration not stated),5.35% [at 35.3 µM] (inactive),
Cc1nc2ccccc2c(=O)o1,-0.133% (inactive),
O=C1c2ccccc2-c2ccccc21,0.477% (inactive),
C/C=C(\C)C(=O)OCC/C=C\CC,-1.33% (inactive),
CN(C1CCCCC1)S(=O)(=O)c1ccccc1N,-7.63% (inactive),
Cc1ccc2c(c1)c1c3n2CCNC3CCC1 (configuration not stated),10.8% [at 35.3 µM] (inactive),
Cc1ccc(S(=O)(=O)NC(=O)NC2CCCCCCC2)cc1,3.76% [at 35.3 µM] (inactive),
NCCc1ccn[nH]1,-1.95% [at 35.3 µM] (inactive),
CCCCC(CC)CNC(=O)CC(C)OC(=O)CCC(=O)O (configuration not stated),,26.8 µM (active)
COCC(=O)Nc1c(I)c(C(=O)NCC(O)CO)c(I)c(C(=O)N(C)CC(O)CO)c1I (configuration not stated),7.81% [at 35.3 µM] (inactive),
CC(=O)OCCCc1ccccc1,1.38% (inactive),

SMILES,cytotoxicity,Potency
O=S1(=O)CCCC1,-0.765% (inactive),
CCCOC(=O)CCCCC(=O)OCCC,-4.38% (inactive),
CC(CC(=O)O)CC(C)(C)C (configuration not stated),-5.64% (inactive),
CC(C)(C)NCCO,3.48% (inactive),
c1ccc(CNc2ncnc3nc[nH]c23)cc1,-3% (inactive),
O=C(O)C(=O)Nc1cccc(-c2nn[nH]n2)c1,-2.3% [at 35.3 µM] (inactive),
CC(=O)OC(C)c1ccccc1 (configuration not stated),-9.36% (inactive),
CCOC(=O)C(=O)c1csc(NC=O)n1,-7.42% [at 35.3 µM] (inactive),
O=P(O)(O)OCC(O)CO (configuration not stated),-10% [at 35.3 µM] (inactive),
CC(C)(CO)[C@@H](O)C(=O)NCCCO,1.21% [at 35.3 µM] (inactive),
COc1cccc2sc(N)nc12,-1.72% (inactive),
OC[C@@H](O)[C@H](O)[C@@H](O)[C@@H](O)CO,1.82% (inactive),
CCCCCCCCCCCCCCCCCCN(C)C,-7.29% [at 35.3 µM] (inactive),
NS(=O)(=O)c1ccccc1OC(F)(F)F,-4.02% (inactive),
Nc1cc(Cl)cc(S(=O)(=O)O)c1O,0.0178% (inactive),
O=C(CN1CCN(Cc2ccc3c(c2)OCO3)CC1)N1c2ccccc2Sc2ccccc21,4.42% [at 35.3 µM] (inactive),
C=CC(C)(O)CC/C=C(\C)CC (configuration not stated),-2.91% (inactive),
CCOC(=O)CC(CC(=O)OCC)(OC(C)=O)C(=O)OCC,7.88% (inactive),
